# p53 reactivator: qHTS assay for re-activators of p53 using a Luc reporter | H1299 p53-A138V BP100-luciferase reporter, luminescence, 24 h | Potency, µM (series often up to 92.2 µM), inactives show at the highest dose activity change, positive = activation, usual class: activators | 0.063% of 320,000 active; note: potency is the fitted concentration of half-maximal effect; % of control where 0% means no effect; nearly all actives have a fitted effect of over 45% in size
#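 p53-null H1299 cells stably carrying temperature-sensitive p53-A138V and a BP100-luciferase reporter were pinned with compounds (4-point, 1:5 series) and held 24 hrs at 37 deg C. Luminescence was read 10 min after detection reagent.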
# Giardia killer: Small Molecules that selectively kill Giardia lamblia: qHTS. Giardia lamblia trophozoite viability. activity change, % at 7.66 µM, hits read low. 0.15% of 340,000 active; in the data active = activity change below about -80%; inconclusive = between about -30% and that limit;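 note: parasites exposed to compound for two days anaerobically before the ATP read; % is set by controls: 0 for no effect and ±100 for the full control effect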
#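 ATP-content bioluminescence gauges trophozoite survival. Cells (100/well) receive compound and incubate anaerobically for 48 hrs at 37 deg C; detection reagent follows for 15-30 min at room temperature.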
# B2AR arrestin: qHTS assay of beta-arrestin-biased ligands of beta2-adrenergic receptor; Beta-2 adrenergic receptor (Homo sapiens), P07550; beta-arrestin recruitment to beta2AR, cell-based reporter; Potency, µM (highest dose often 46.1 µM), for inactives: at the highest dose activation, most hits filed as activators; 0.02% of 330,000 active; AID 492947, 2010;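 note: potency is the fitted concentration of half-maximal effect; 0% = DMSO controls and full agonism = EC100 isoproterenol or metaproterenol; nearly all actives have a fitted effect of over 65% in size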
# Target sequence (P07550 whole entry, looked up): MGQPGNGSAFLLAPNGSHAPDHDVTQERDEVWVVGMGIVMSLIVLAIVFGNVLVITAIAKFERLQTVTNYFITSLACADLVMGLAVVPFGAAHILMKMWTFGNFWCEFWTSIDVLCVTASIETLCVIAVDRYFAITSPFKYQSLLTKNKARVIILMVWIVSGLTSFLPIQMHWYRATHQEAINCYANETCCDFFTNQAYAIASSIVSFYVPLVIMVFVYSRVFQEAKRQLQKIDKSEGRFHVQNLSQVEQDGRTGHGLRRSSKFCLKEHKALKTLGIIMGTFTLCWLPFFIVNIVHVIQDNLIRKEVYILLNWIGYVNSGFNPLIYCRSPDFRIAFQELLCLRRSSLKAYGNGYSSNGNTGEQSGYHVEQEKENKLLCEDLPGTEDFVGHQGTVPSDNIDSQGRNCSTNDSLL
# Mito fusion yeast: qHTS Assay for Small Molecule Inhibitors of Mitochondrial Division or Activators of Mitochondrial Fusion | S. cerevisiae fusion-defective mutant growth rescue, CellTiterGlo 48 h | Potency, µM (series often up to 46.1 µM), for inactives: at the top dose growth rescue (activation), usual class: activators | 0.23% of 320,000 active; note: potency is the fitted concentration of half-maximal effect; % of control where 0% means no effect; nearly all actives have a fitted effect of over 45% in size
#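 S. cerevisiae fusion-defective temperature-sensitive mutants (e.g. fzo1-1, mgm1-5) grown 48 h at 37C in YPEG (ethanol/glycerol non-fermentable) medium with 23 nl compound per well; growth rescue read as CellTiterGlo luminescence.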
# uPA generation: qHTS for Inhibitors of Cell Surface uPA Generation | cell surface uPA generation assay, qHTS | Potency, µM (top dose mostly 38.3 µM), for inactives: at the highest dose activity change, negative = inhibition, hits mostly inhibitors | 0.31% of 330,000 active | AID 540303, 2011; active = well fitted inhibition curve with a large enough effect; inconclusive = small, poorly fitted or top-dose-only effect; inactive = no such curve, though single readings can be large or run the other way; tested in mouse RAW 264.7 cells; note: potency is the fitted concentration of half-maximal effect; % is set by controls: 0 for no effect and ±100 for the full control effect; nearly all actives have a fitted effect of over 55% in size
# ClpP mod: qHTS Assay for Activators of ClpP; ATP-dependent Clp protease proteolytic subunit (Bacillus subtilis (strain 168)), P80244; purified B. subtilis ClpP, FRET peptide cleavage, 20 min; Potency, µM (series often up to 57.5 µM), inactives show at the highest dose activity change, negative = active; 1.9% of 340,000 active; active = well fitted falling curve with a large enough effect; inconclusive = small, poorly fitted or top-dose-only effect; inactive = no such curve, though single readings can be large or run the other way; note: potency is the fitted concentration of half-maximal effect; the source files actives as falling curves though it sought activators and does not explain the sign; nearly all actives have a fitted effect of over 65% in size
# Target sequence (P80244 whole entry, looked up): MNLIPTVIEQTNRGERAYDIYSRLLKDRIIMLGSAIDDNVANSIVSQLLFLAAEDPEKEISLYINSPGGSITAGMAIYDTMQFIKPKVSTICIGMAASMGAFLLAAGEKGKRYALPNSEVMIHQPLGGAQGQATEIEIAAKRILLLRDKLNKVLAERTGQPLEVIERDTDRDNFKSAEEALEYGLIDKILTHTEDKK
#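 Buffer: 100 mM Tris/HCl pH8, 100 mM KCl, 0.05% low protease BSA, 2.5% glycerol, 0.01% Tween-20. ClpP 10 microg/mL final; 20 min RT; delta FRET normalized to ADEP and DMSO controls.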
# ClpP inh valid: qHTS Assay for Activators of ClpP: Hit Validation of Inhibitors; 40% of 470 active; AID 743245, 2014; Potency, µM (top dose mostly 57.5 µM), inactives show at the top dose activity change, negative = inhibition, hits mostly inhibitors; purified B. subtilis ClpP, FRET-FV substrate cleavage, 20 min; shares compounds with ClpP mod; note: potency is the fitted concentration of half-maximal effect; % is set by controls: 0 for no effect and ±100 for the full control effect; nearly all actives have a fitted effect of over 70% in size
# Starred values were filed as active, the others as inactive; ? = inconclusive; · = no result given. In the library only some 2.1% were active in any assay of this set; here they are far more common. Unless noted, calls come from the whole dose curve; as a rule, active = well fitted curve in the direction sought with a large enough effect; inconclusive = small, poorly fitted or top-dose-only effect, or another doubt; inactive = no such curve, though single readings can be large; an effect the other way counts as inactive or inconclusive.
SMILES,p53 reactivator,Giardia killer,B2AR arrestin,Mito fusion yeast,uPA generation,ClpP mod,ClpP inh valid
CC(=O)Nc1ccc(-c2cc(-c3ccc(NC(C)=O)cc3)nc(-c3ccccc3)n2)cc1,0%,-6,0%,-3%,-17%,7.9µM*,24µM*
COc1ccc(-c2coc3cc(OC(C)=O)c(OC)cc3c2=O)cc1,?,-7,0%,·,?,34%,-6%
CCNc1nc(NCC)n2c(SCC(=O)Nc3ccc(OC)c(OC)c3)nnc2n1,5%,9,-1%,-4%,1%,46%,0%
CC(=O)N1N=C(c2ccncc2)OC12CCCC2,-5%,-5,0%,-1%,0%,10µM*,24µM*
Oc1ccc(N2CCN(C(c3ccc(Cl)cc3)c3nnnn3Cc3ccc(F)cc3)CC2)cc1 (centres undefined),·,13,·,·,·,-2%,·
Oc1cc(O)cc(-c2cc3ccc(O)cc3o2)c1,·,4,·,·,-7%,5%,·
CC(C)CCNc1ncnc2c1nnn2Cc1ccccc1Cl,-5%,9,0%,-9%,-4%,10µM*,-2%
O=C(NCc1ccco1)c1ccc(COc2ccccc2Cl)cc1,2%,14,0%,2%,3%,-2%,·
Cc1ccccc1NS(=O)(=O)c1ccc2[nH]cc(C(=O)N3CCCC3)c(=O)c2c1,·,·,·,·,·,-22%,·
COc1ccc(S(=O)(=O)N2CCOCC2)cc1NC(=O)COc1ccc2c(C)cc(=O)oc2c1,5%,24,0%,·,-16%,4%,·
Fc1ccc2nc(Nc3nc4cc5c(cc4s3)OCCO5)sc2c1,?,-9,0%,13µM*,4%,6.3µM*,3.9µM*
COC(=O)c1oc2nc(C)cc(C)c2c1N,-2%,2,3%,-1%,2%,28µM*,·
Cc1ccnc(NC(=O)c2ccc(OCc3c(C)noc3C)cc2)c1,11%,-2,0%,4%,0%,106%,0%
COc1ccc(Br)cc1CNC(=O)c1cnc2sc(N3CCCCCC3)nn2c1=O,·,·,·,·,·,8.9µM*,0%
Cc1nc2ccc(-c3nc4ccccc4o3)cc2[nH]1,?,-21,0%,4%,-10%,3.2µM*,15µM*
CCOc1ccc(NC(=O)CCC(=O)O)cc1,-3%,-10,0%,-5%,0%,0%,·
CC(=O)N1CCc2c(sc(NC(=O)C3CCCN3S(=O)(=O)c3cccs3)c2C(N)=O)C1 (centres undefined),-4%,7,0%,-3%,-1%,4µM*,-28%
Cc1cccn2c(=O)c3cc(C#N)c(=O)n(Cc4cccnc4)c3nc12,1%,-2,0%,-3%,2%,2.8µM*,·
CCOC(=O)C1=CN(C(=O)OC(C)(C)C)C(CN2C(=O)COCC2=O)C1 (centres undefined),·,28,·,·,·,·,·
COc1ccc(-c2nc(CS(=O)CC(=O)NCc3ccc(C)cc3)c(C)o2)cc1OC (centres undefined),-10%,-3,0%,-16%,-7%,4%,·
COc1cc(NC(=O)CSc2ccc(-c3sc(C)nc3C)nn2)cc(OC)c1,·,·,·,·,·,-2%,·
CC(=O)Nc1ccc(-c2ccc(NC(C)=O)cc2)cc1,8%,4,-1%,2%,2%,·,·
C(=C\c1ccco1)/c1nc2ccccc2[nH]1,9%,9,0%,-11%,7.1µM*,?,·
CCOC(=O)N1CCC(Nc2nc3ccccc3n3nnnc23)CC1,6%,-15,0%,8%,3%,25µM*,19µM*
O=S(=O)(Nc1cccc(-c2cn3cccnc3n2)c1)c1ccc(Cl)cc1,-5%,6,-1%,0%,6%,7.1µM*,24µM*
SMILES,p53 reactivator,Giardia killer,B2AR arrestin,Mito fusion yeast,uPA generation,ClpP mod,ClpP inh valid
O=C1Cc2cc(S(=O)(=O)N3CCNCC3)ccc2N1,5%,2,0%,·,2%,104%,6%
Cc1nc2ccc([N+](=O)[O-])cc2c(=O)n1Cc1ccccc1Br,-1%,-8,-1%,5%,9%,41%,-1%
Cc1nc2cccnc2n1-c1cccc(C(=O)N2CCN(c3cccc(Cl)c3)CC2)c1,·,·,·,·,·,1%,·
COc1ccc(-c2ccc(-c3nnc(Cc4ccc(OC)c(OC)c4)o3)cc2)cc1,-2%,1,0%,-7%,·,2µM*,?
Cc1ccc(NC(=O)COC(=O)COc2ccc3ccc(=O)oc3c2)cc1[N+](=O)[O-],-2%,1,-4%,-2%,4%,104%,19µM*
CCOC(=O)c1c(C)oc2ccc(N(C(=O)Oc3ccccc3)S(=O)(=O)c3ccc(CC)cc3)cc12,·,·,·,·,·,-5%,·
Cc1ccc(C2Nc3ccccc3-c3nc4ccccc4n32)o1 (centres undefined),?,6,-1%,16%,-18%,0.71µM*,11µM*
COc1ccc(-c2nc3ccccc3s2)cc1NC(=O)c1cccc(F)c1,·,·,·,·,·,74%,?
Fc1ccc2nc(Nc3nc4c(F)cccc4s3)sc2c1,?,6,0%,14%,5%,8.9µM*,4.9µM*
COc1ccc(-c2[nH]c(-c3ccc4c(c3)OCO4)nc2-c2ccccc2)cc1,1%,7,0%,-6%,-3%,2.5µM*,24µM*
COc1ccc(-n2c(=O)c3sc4ccccc4c3n(CC(=O)Nc3ccccc3F)c2=O)cc1,·,·,·,·,·,-23%,·
CCOc1cc(-c2ccc3c(c2)OCO3)cc(=[O+]CC)c2c(C)oc(C)c12,·,0,·,·,·,-4%,·
Cc1cccc2[nH]c3c(=O)n(CCN4CCNCC4)cnc3c12,-2%,11,-2%,1%,13%,?,·
Cc1cccc(CC(=O)Nc2ccc(C(=O)N3CCCCC3)cc2)c1,0%,-17,-1%,2%,0%,3.2µM*,0%
Cc1ccc(NC(=O)c2ccc(-c3ccccc3)s2)cc1,·,·,·,·,·,47%,-9%
CC1CN(C(=O)Nc2ccc3c(c2)OCCO3)CC(C)O1 (centres undefined),30%,-1,0%,21%,8%,3.5µM*,-1%
O=C(NC1CCCC1)c1cnn2c1NC(=C1CC1)C=C2C(F)F,·,·,·,·,·,-4%,·
COc1ccc(NC(=O)Cn2c(=O)c3cccn3c3ccccc32)cc1,·,·,·,·,·,51%,-18%
Cc1ccc(N(Cc2cccs2)C(=O)c2ccc(OC(C)C)cc2)cc1,·,·,·,·,·,-1%,·
COc1cccc(CNC(=O)CCC(=O)N2CC(C)Sc3ccccc32)c1 (centres undefined),·,·,·,·,·,-1%,·

# Screens deposited in PubChem BioAssay by National Center for Advancing Translational Sciences (NCATS).
